Compound activity as filed in PubChem.
ER stress surv – protection against thapsigargin ER stress killing – CSM14.1 cells, ATP luminescence, primary screen; relative survival (cellular ATP), % at 15 µg/mL (by protocol); actives 0.33% (n = 48,000); AID 1010, 2008; CSM14.1 thapsigargin ER stress survival;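 active means survival measured by cellular ATP above 50% at 15 µg/ml in the first screen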;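 further: cell death triggered by about 15 µM thapsigargin; ATP read 24 h after thapsigargin was added; plate controls were thapsigargin with DMSO for no effect and DMSO without thapsigargin for full effect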
Starred values were filed as active, the others as inactive. The full list was thinned out, with hits kept by preference.

Screening O=C(COc1ccc2ccccc2c1)Nc1ccc(Cl)c(Cl)c1 returned ER stress surv 0.
Screening COc1cc(OC)c(OC)cc1CN1CCN(C(=O)c2ccc(OC)c(OC)c2)CC1 returned ER stress surv 2.
Screening O=C1CC(c2ccccc2)CC2=C1C(c1ccc(Cl)c(Cl)c1)Nc1ccccc1N2 (stereo not drawn) returned ER stress surv 6.
Screening COc1cccc(C(=O)N2CCN(C(=O)c3cccs3)CC2)c1 returned ER stress surv -2.
For COc1ccc(C2CC(=O)C3=C(C2)Nc2ccccc2NC3c2ccc(OCc3ccccc3)c(OC)c2)cc1OC (stereo not drawn) the results were ER stress surv 125*.
CCOc1cccc(C2Nc3ccccc3NC3=C2C(=O)CC(c2ccc(OC)cc2)C3)c1 (stereo not drawn) was read as ER stress surv 106*.
For COc1ccc(C(=O)N2CCN(Cc3ccccc3)CC2)c(OC)c1 the results were ER stress surv -2.
COc1ccc(NC(=O)COc2cccc(C)c2)c([N+](=O)[O-])c1 was read as ER stress surv 9.
Screening O=C(COc1ccccc1)N1N=C(c2ccccc2)CC1(O)C(F)(F)F (stereo not drawn) returned ER stress surv 20.
`Cc1ccc(C2CC(C(F)(F)F)n3nc(C(=O)Nc4c(C)n(C)n(-c5ccccc5)c4=O)c(Cl)c3N2)cc1` (stereo not drawn) gave ER stress surv 4.
Screening Cc1nc(C)c(-c2csc(Nc3ccc(O)cc3)n2)s1 returned ER stress surv 2.
`COc1cc(/C=N\N2CCN(c3ccccc3OC)CC2)ccc1OCc1ccccc1` gave ER stress surv 7.
For COc1ccc(C2CC(=O)C3=C(C2)Nc2ccccc2NC3c2ccc(SC)cc2)cc1OC (stereo not drawn) the results were ER stress surv 112*.
CCn1c2ccccc2c2cc(CN3CCN(C(=O)CC(C)C)CC3)ccc21 was read as ER stress surv 63*.
Screening CSc1ccc(C2Nc3ccccc3NC3=C2C(=O)CC(c2ccccc2)C3)cc1 (stereo not drawn) returned ER stress surv 91*.
For COc1ccc2ccccc2c1-c1nnc2ccc3ccccc3n12 the results were ER stress surv 7.
COc1ccc(C2Nc3ccccc3NC3=C2C(=O)CC(c2ccccc2)C3)cc1 (stereo not drawn) was read as ER stress surv 22.
Screening O=C1CCCC2=C1C(c1ccc(O)cc1)Nc1ccc(C(=O)c3ccccc3)cc1N2 (stereo not drawn) returned ER stress surv -4.
O=C(Nc1ccc(I)cc1Cl)c1ccc([N+](=O)[O-])cc1Cl was read as ER stress surv 4.
`COc1ccc(C2CC(=O)C3=C(C2)Nc2ccccc2NC3c2ccc(Cl)c([N+](=O)[O-])c2)cc1` (stereo not drawn) gave ER stress surv 104*.
O=C(O)c1ccc(NC2=NS(=O)(=O)c3ccccc32)cc1 was read as ER stress surv 4.
COc1cccc(/C=C2/C(=O)NC(=O)N(c3ccc(C(C)C)cc3)C2=O)c1O was read as ER stress surv 15.
COc1ccc(CNc2ccc(C)c(C)c2)c(OC)c1C was read as ER stress surv -4.
COc1ccccc1N1CCN(/N=C\c2cccc(Br)c2)CC1 was read as ER stress surv 9.
For CC1(C)CC(=O)C2=C(C1)Nc1ccccc1NC2c1ccc(-c2ccccc2)cc1 (stereo not drawn) the results were ER stress surv 121*.
`O=C1CC(c2ccccc2)CC2=C1C(c1ccc(F)c(Br)c1)Nc1ccccc1N2` (stereo not drawn) gave ER stress surv 6.
`CCOc1ccc(/C=C2\C(=O)NC(=S)N(c3ccc(CC)cc3)C2=O)cc1OC` gave ER stress surv 11.
CN(C)c1ccc(/C=C/C(=O)c2ccc(Br)cc2)o1 was read as ER stress surv 56*.
Screening C=CCNC(=O)CN(c1cccc(Br)c1)S(=O)(=O)c1ccccc1 returned ER stress surv 3.
For O=C(CCNC(=O)/C(=C\c1ccccc1)NC(=O)c1ccco1)OCc1ccccc1 the results were ER stress surv 8.
Screening O=C1CC(c2ccccc2)CC2=C1C(c1cccnc1)N(C(=O)c1ccccc1)c1ccccc1N2 (stereo not drawn) returned ER stress surv 79*.
`O=c1/c(=C/c2ccc(Sc3ccccc3)o2)sc2nc3ccccc3n12` gave ER stress surv 11.
For CCOC(=O)CP(=O)(c1ccccc1)c1ccccc1 the results were ER stress surv 6.
Screening CCOC(=O)c1c(C)nc(C)c(C(=O)OCC)c1-c1cccc(NC(=O)c2ccc(F)cc2)c1 returned ER stress surv 115*.
`Cc1cc(Br)c2[nH]c(O)c(N=Nc3cccc4cccnc34)c2c1` gave ER stress surv -4.
O=C(N=Nc1c(O)n(CN2CCCC2)c2ccc(Br)cc12)c1cccnc1 was read as ER stress surv 1.
Screening O=C(Nc1cccc2ccccc12)C1C2CCC3C(CCC21)C3(Cl)Cl (stereo not drawn) returned ER stress surv 2.
`COc1ccc(C2CC(=O)C3=C(C2)Nc2ccccc2NC3c2ccc(Cl)c(Cl)c2)cc1OC` (stereo not drawn) gave ER stress surv 12.
Screening COc1cc(CN2CCN(C(=O)c3ccc([N+](=O)[O-])cc3)CC2)cc(OC)c1OC returned ER stress surv 9.
`COc1cc(C2Nc3ccccc3NC3=C2C(=O)CC(c2ccc(Cl)cc2)C3)cc(OC)c1OC` (stereo not drawn) gave ER stress surv -1.
For CC(=O)c1ccc(N2C(=O)CC(N(C)Cc3ccccc3)C2=O)cc1 (stereo not drawn) the results were ER stress surv -4.
O=S1(=O)CCC(NS(=O)(=O)c2ccc(F)cc2)C1 (stereo not drawn) was read as ER stress surv -4.
Screening CCn1c2ccccc2c2cc(CN3CCN(C(=O)c4ccc([N+](=O)[O-])cc4)CC3)ccc21 returned ER stress surv 91*.
CCn1c2ccccc2c2cc(C3C(C(=O)OCC4CCCO4)=C(C)NC4=C3C(=O)CCC4)ccc21 (stereo not drawn) was read as ER stress surv 96*.
For Cc1ccc(N=Cc2ccc(C)o2)c(O)c1 the results were ER stress surv -2.
O=C(/C=C/c1ccc2c(c1)OCO2)c1ccc(Br)cc1 was read as ER stress surv 4.
Screening COc1cccc(C2=NN(C(=O)c3ccc(C(C)(C)C)cc3)C(O)(C(F)(F)F)C2)c1 (stereo not drawn) returned ER stress surv 1.
For COc1ccc(N(CC(=O)N/N=C/c2cccc3ccccc23)S(=O)(=O)c2ccccc2)cc1 the results were ER stress surv 20.
Screening O=C(NC1CCCC1)c1ccc(CN(c2ccccn2)S(=O)(=O)c2ccccc2)cc1 returned ER stress surv 4.
`O=C1CC(c2ccccc2)CC2=C1C(c1ccc(-c3ccccc3)cc1)Nc1ccccc1N2` (stereo not drawn) gave ER stress surv 8.
`COc1ccc(C2CC(=O)C3=C(C2)Nc2ccccc2NC3c2ccc(C)cc2)cc1` (stereo not drawn) gave ER stress surv -3.
For COC(=O)C1=C(C)N(c2cccc(C)c2)C(=O)/C1=C\c1ccc(O)cc1 the results were ER stress surv -3.
`COc1cccc(N2C(=O)CC(N3CCN(C(c4ccccc4)c4ccccc4)CC3)C2=O)c1` (stereo not drawn) gave ER stress surv 19.
